TbPYK inhibitor: qHTS of Trypanosoma Brucei Inhibitors | pyruvate kinase (Trypanosoma brucei), Q57TT1 | TbPYK enzyme, Kinase-Glo Plus ATP luminescence, 45 min | Potency, µM (titrated, usually from 76.8 µM), actives largely listed as inhibitors | 410,000 tested, 0.12% active; note: nearly all actives have a fitted effect of over 50% in size
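Readout: single end-point luminescence (Kinase-Glo Plus, 10 min). Reaction conditions were TbPYK/substrate plus 130 uM ADP, 45 min at RT, pH 7.2 TEA buffer. No-enzyme wells served as controls, and data were normalized before concentration-response fitting.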
Shiga toxin inh: A qHTS for Small Molecule Inhibitors of Shiga Toxin | Vero cells, Shiga toxin protein synthesis inhibition reporter | inhibition, % at 38.7 µM | 290,000 tested, 9.2% active | AID 2315, 2010; in the data active = inhibition mostly above about 28%, no sharp cut-off; inactive = mostly below about 43%
LmPK inhibitor: qHTS Assay for Inhibitors of Leishmania Mexicana Pyruvate Kinase (LmPK); Q27686; purified LmPK, Kinase-Glo ATP luminescence, 1 h; Potency, µM (series often up to 57.5 µM), usual class: inhibitors; 290,000 tested, 0.37% active; AID 1721, 2009
Target sequence (Q27686 whole entry, looked up): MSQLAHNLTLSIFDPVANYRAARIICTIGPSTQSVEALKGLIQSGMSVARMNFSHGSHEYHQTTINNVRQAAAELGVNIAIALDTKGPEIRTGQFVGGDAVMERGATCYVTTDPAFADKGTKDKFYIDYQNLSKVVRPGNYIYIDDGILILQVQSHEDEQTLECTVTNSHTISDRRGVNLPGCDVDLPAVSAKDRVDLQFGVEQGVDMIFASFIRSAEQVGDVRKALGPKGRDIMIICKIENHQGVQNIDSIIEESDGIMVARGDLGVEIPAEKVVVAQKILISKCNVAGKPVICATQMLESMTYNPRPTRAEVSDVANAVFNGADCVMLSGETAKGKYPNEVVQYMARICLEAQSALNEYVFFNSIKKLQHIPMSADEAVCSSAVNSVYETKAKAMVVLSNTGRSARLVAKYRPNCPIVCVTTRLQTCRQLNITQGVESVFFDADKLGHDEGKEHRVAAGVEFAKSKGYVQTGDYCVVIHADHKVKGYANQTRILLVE
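0.1 nM LmPK, 0.5 mM PEP, 0.1 mM ADP; 50 mM imidazole pH 7.2, 7 mM MgCl2, 50 mM KCl; 1 h RT. Kinase-Glo luminescence readout, normalized to no-enzyme (full inhibition) and uninhibited wells.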
Giardia FBPA inh: qHTS Assay for Inhibitors of Fructose-1,6-bisphosphate Aldolase from Giardia Lamblia; A8B2U2; purified Giardia FBPA; Potency, µM (highest dose often 59.6 µM), hits mostly inhibitors; 290,000 tested, 0.71% active; AID 2451, 2010; note: nearly all actives have a fitted effect of over 55% in size
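40 nM FBPA preincubated 10 min at RT with compound (up to 57.5 uM final), then substrate plus GAPDH/TPI/NAD/arsenate coupling and diaphorase/resazurin added. Fluorescence read after 20 min at RT, 525/598 nm.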
Cycloheximide cs: Cycloheximide Counterscreen for Small Molecule Inhibitors of Shiga Toxin; cell reporter, cycloheximide protein synthesis inhibition counterscreen; max response, %; 300,000 tested, 12% active; AID 2314, 2010; in the data active = max response mostly above about 13%, no sharp cut-off; inactive = mostly below about 14%; note: read at 38.3 µM for the half of the compounds with a filed dose
RE007 growth inh: qHTS Assay for Inhibitors of the HIV-1 protein Vpr; Potency, µM (doses to about 92.2 µM), usual class: inhibitors; 360,000 tested, 0.21% active; S. pombe RE007 Vpr strain, BacTiter-Glo ATP luminescence, 24 h; active = well fitted falling curve with a large enough effect; inconclusive = small, poorly fitted or top-dose-only effect; inactive = no such curve, though single readings can be large or run the other way; note: nearly all actives have a fitted effect of over 50% in size
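Fission yeast RE007 carrying one integrated HIV-1 vpr copy, seeded at OD 0.01 in PMG+AL medium with 23 nL pinned compound. Grown 24 h at 30 degrees; viability read by BacTiter-Glo luminescence after 5 min.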
Hits are given with their value; - = inactive; ? = inconclusive; . = not tested or not shown; [ ] = dose if it differs, or a comment. This excerpt belongs to a sample that is enriched for hits. Unless noted, calls come from the whole dose curve; as a rule, active = well fitted curve in the direction sought with a large enough effect; inconclusive = small, poorly fitted or top-dose-only effect, or another doubt; inactive = no such curve, though single readings can be large; an effect the other way counts as inactive or inconclusive.

SMILES | TbPYK inhibitor | Shiga toxin inh | LmPK inhibitor | Giardia FBPA inh | Cycloheximide cs | RE007 growth inh
O=C1S/C(=C\c2cccs2)C(=O)N1c1ccc(O)cc1 | - | 63 | - | - | 38 | -
CC(C)c1ccc(OC(=O)c2cc(-c3ccc(Cl)cc3)on2)cc1 | - | . | . | . | . | .
O=C(CSc1nnc(-c2ccc(Cl)cc2)n1Cc1ccco1)c1cccs1 | - | 43.7 | - | - | 58.1 | -
C=CC[n+]1ccc(/C=C2\C=Cc3cc(C)ccc3N2CC)c2ccccc21 | - | - | ? | ? | - | 32µM
COC(=O)[C@@H]1C[C@@]2(O)[C@@H](O)[C@@H](O)[C@@H](O)C[C@H]2N1Cc1ccc(C(C)(C)C)cc1 | . | . | . | - | . | .
O=C(O)c1cc2c(s1)-c1ccccc1OC2 | - | - | - | - | - | -
CC1=C(O)C(=O)C(C2=C(O)C(=O)C(C)=C(O)C2=O)=C(O)C1=O | - | . | . | . | . | -
COc1cccc(C(NC(C)=O)c2nc(-c3cccc(O)c3)cs2)c1 (configuration not stated) | - | . | . | . | . | -
Cc1cc(OCCCCOc2ccc(S(N)(=O)=O)c(C)c2)ccc1S(N)(=O)=O | - | - | - | - | - | -
O=C(/C=C/c1ccccc1Cl)Nc1cccc(S(=O)(=O)NC2=NCCCCC2)c1 | - | 65 | - | - | 23 | -
COc1ccc(/C=N/c2c(-c3ccc(OC)cc3)nc3n2CCS3)cc1 | - | - | - | - | 14.6 | -
N#Cc1nc(-c2ccc(OCc3ccc(Cl)cc3)cc2)oc1NCc1cccnc1 | - | 75 | - | - | 35 | -
N#CC1=C(N)Oc2c(c(=O)oc3ccccc23)C1c1cccnc1 (configuration not stated) | - | - | - | - | - | -
COCCNC(=S)N1CCC(c2nc(-c3ccc(N(C)C)cc3)no2)CC1 | - | - | - | - | 24.1 | -
CSCC[C@H](NC(=O)[C@H](CC(C)C)NC(=O)[C@H](Cc1c[nH]c2ccccc12)NC(=O)[C@H](CCC(N)=O)NC(=O)[C@@H](NC(=O)[C@H](Cc1ccccc1)NC(=O)[C@H](CC(=O)O)NC(=O)[C@H](CCC(N)=O)NC(=O)[C@H](C)NC(=O)[C@H](CCCNC(=N)N)NC(=O)[C@H](CCCNC(=N)N)NC(=O)[C@H](CO)NC(=O)[C@H](CC(=O)O)NC(=O)[C@H](CC(C)C)NC(=O)[C@H](Cc1ccc(O)cc1)NC(=O)[C@H](CCCCN)NC(=O)[C@H](CO)NC(=O)[C@H](Cc1ccc(O)cc1)NC(=O)[C@H](CC(=O)O)NC(=O)[C@H](CO)NC(=O)[C@@H](NC(=O)[C@H](Cc1ccccc1)NC(=O)[C@@H](NC(=O)CNC(=O)[C@H](CCC(N)=O)NC(=O)[C@H](CO)NC(=O)[C@@H](N)Cc1cnc[nH]1)[C@@H](C)O)[C@@H](C)O)C(C)C)C(=O)N[C@@H](CC(N)=O)C(=O)N[C@H](C(=O)O)[C@@H](C)O | . | - | . | - | - | .
N#Cc1c2ccc(O)cc2n2ccccc12 | - | - | - | ? | 27 | -
O=C(Nc1ccc2nc(SCCOc3ccccc3)sc2c1)c1cccs1 | - | . | . | . | . | .
COc1ccc2cc(CCNC(=O)c3ccco3)c(=O)[nH]c2c1 | - | 95 | - | - | 58 | -
COC(=O)[C@@H](NC(=O)O[C@H]1C(=O)c2ccc(OC)cc2O[C@@H]1c1ccc2c(c1)OCO2)C(C)C | . | - | - | - | 23.1 | .
O=C(O)/C=C/C(=O)Nc1ccc(OC(F)F)cc1 | - | - | - | - | - | -
COCCNC(=S)N/N=C(\C)c1ccccc1O | - | 94 | - | - | 31 | -
CC(=O)NN1C(=O)/C(=C/c2ccc(C(C)C)cc2)SC1=S | - | - | - | - | 16.5 | -
CC(C)(C)S(=O)(=O)N1C[C@@H]2CC/C=C\C/C=C\2[C@H]1CCO | - | . | . | . | . | -
Cc1ccc(-c2nnc(SCc3nc(N)nc(Nc4ccccc4C)n3)n2N)cc1 | - | - | - | - | - | -
CC(C)Sc1nnc(NC(=O)c2ccc3c(c2)OCO3)s1 | - | 56.0 | - | . | 24.5 | -
SMILES | TbPYK inhibitor | Shiga toxin inh | LmPK inhibitor | Giardia FBPA inh | Cycloheximide cs | RE007 growth inh
COC(=O)C(CC(=O)c1ccc(Br)cc1)n1nc(C)cc1C (configuration not stated) | ? | - | - | - | - | 28µM
CCN1C(=O)/C(=C/c2ccc3c(c2)CCN3CCCCl)C(=O)NC1=S | ? | - | - | - | - | ?
CC(=O)OC[C@@]1(O)C[C@@]23CC[C@@H]4c5ccoc5CC[C@@]4(C)[C@@H]2CCC1C3 | . | . | . | - | . | .
COc1ccc(NC(=O)c2sccc2SCc2cccc(C(F)(F)F)c2)cc1 | - | 36.0 | - | - | 16.1 | -
N#C/C(=C\c1ccccc1)c1ccccn1 | - | 91 | - | - | 31 | -
Cc1nc(CN2C(=O)C3(CCC3)ON=C2c2cccc(Cl)c2)cs1 | - | . | . | . | . | -[18.4 µM]
CC(C)OC(=O)c1ccc(NC(=O)c2cncc(Br)c2)cc1 | - | - | - | - | 20 | -
N#Cc1cnc2nc1NCCCCCCC2 | - | . | . | . | . | -
CCOC(=O)N1CCN(CCC(=O)Nc2cccc(F)c2)CC1 | - | . | . | . | . | .
Cc1ccccc1Nc1nnc(SCC(=O)c2ccc(O)cc2O)s1 | - | - | - | - | - | -
Cc1ccc(C(=O)n2nc(-c3ccccc3)nc2NCc2ccco2)cc1 | - | - | - | - | 19 | -
Cc1ccc(C2=NN(S(C)(=O)=O)C(c3ccc4nccnc4c3)C2)cc1 (configuration not stated) | - | 46 | - | - | 19 | -
CC(NC(=O)COC(=O)c1cccs1)c1ccccc1 (configuration not stated) | - | - | - | - | 12 | -
O=C(NCCC1=CCCCC1)c1ccc(-n2cncn2)c([N+](=O)[O-])c1 | - | . | . | . | . | -
Cc1csc(NC(=O)Cc2ccc(F)cc2)n1 | - | 77 | - | - | 34 | -
O=C(NCCOc1ccccc1)C1CCC(=O)N(Cc2ccc(Cl)cc2)C1 (configuration not stated) | - | - | - | . | - | -
CO[C@@]1(NC(=O)CSC(F)F)C(=O)N2C(C(=O)O)=C(CSc3nnnn3CCO)CO[C@@H]21 | - | . | . | . | . | .
Cc1nc(-c2ccc(C(=O)Nc3ccc(F)cc3)cc2)cs1 | - | 75.2 | ? | - | 35.3 | -
Clc1ccc(/C=N/Nc2ccccn2)cc1 | - | 107.7 | - | - | 52.5 | -
CN(C)c1ccnc(N(Cc2ccccc2)Cc2ccccc2)c1C#N | - | 50 | - | - | 29 | -
COc1cccc(OC)c1C(=O)Nc1ccccc1C(=O)N1CCCCCC1 | - | - | - | - | - | -
c1ccc(-c2nnc(-c3ccccn3)nn2)nc1 | - | . | . | . | . | -
C(=N\Nc1nc(Nc2ccccc2)nc(N2CCOCC2)n1)/c1c[nH]c2ccccc12 | - | - | - | - | 20.9 | -
O=C(NCCc1ccccc1)c1ccc2c(=O)[nH]c3c(C(=O)NCC4CCCO4)sc(=S)n3c2c1 (configuration not stated) | - | - | - | . | - | -
COC(=O)C(C)Oc1ccc(-c2nccc(-c3ccccn3)n2)cc1 (configuration not stated) | - | - | - | - | 16 | -
SMILES | TbPYK inhibitor | Shiga toxin inh | LmPK inhibitor | Giardia FBPA inh | Cycloheximide cs | RE007 growth inh
COc1ccc(N2C(=O)CC(N(C)CCc3ccc(OC)c(OC)c3)C2=O)cc1 (configuration not stated) | - | - | - | - | - | 22µM
O=C(CSCc1ccco1)c1cccs1 | - | 82.1 | - | - | 39.3 | ?
Cc1sc(NC(=O)/C=C/c2ccco2)c(C(=O)OC(C)C)c1C | - | - | - | - | - | -
Cc1cccc(CNC(=O)c2ccc(NC(=O)C3=CSCCO3)cc2)c1 | - | - | - | - | 40 | -
CCNC(=S)N1CCCCC1CO (configuration not stated) | - | - | - | - | - | -
CCSc1nnc(NC(=O)c2cnccn2)s1 | - | - | - | - | - | -
CCc1nc2ccc(C(=O)N(CC)CCN(C)C)cn2c1N(C)C(=O)c1cccc(OC)c1 | - | . | . | . | . | -[18.4 µM]
O=C(Nc1cccc(-c2cn3ccccc3n2)c1)c1cnccn1 | - | - | - | - | - | -
COC(CNC(=O)c1ccc2c(c1)ncn2C1CCCCCC1)OC | - | - | - | - | - | -

Source: PubChem (National Center for Advancing Translational Sciences (NCATS))
